# Laboratory results reported in paper PMC5540273 (PLoS ONE, 2017).
# Legend:
# Settings in all cases: concentration: 1 μM, replicates: in singlicate; n = 1
# MLK1 = test system: T1, MLK1
# T1 construct: gene MAP3K9
# MLK2 = test system: MLK2
# MLK3 = test system: MLK3
# MRCKA = test system: MRCKA
# MRCKB = test system: T2, MRCKB
# T2 construct: gene CDC42BPB
# MST1R = test system: MST1R
# MST1 = test system: T3, MST1
# T3 construct: gene STK4
# MST2 = test system: T4, MST2
# T4 construct: gene STK3
# MST3 = test system: T5, MST3
# T5 construct: gene STK24
# MST4 = test system: MST4
# 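Note: KINOMEscan kinase panel screen.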
SMILES,%Inh (MLK1),%Inh (MLK2),%Inh (MLK3),%Inh (MRCKA),%Inh (MRCKB),%Inh (MST1R),%Inh (MST1),%Inh (MST2),%Inh (MST3),%Inh (MST4)
CN1CCN(Cc2cccc(-c3ccc4c(Nc5ccc(Oc6ccccc6)cc5)ccnc4c3)c2)CC1 [GW578342],4%,5%,4%,0%,0%,35%,12%,0%,3%,0%
O=C(Nc1ccccc1F)NC1CCN(c2ccnc(Nc3ccc(F)cc3)n2)CC1 [GSK1379800],0%,0%,0%,35%,0%,33%,1%,2%,0%,5%
O=c1[nH]cc(-c2ccc(N3CCOCC3)cc2)c2sc(-c3cn[nH]c3)cc12 [GSK2276055],0%,0%,0%,0%,0%,31%,0%,32%,29%,0%
O=C(Nc1cccc(-c2nn3ccccc3c2-c2ccnc(Nc3cccc(C(F)(F)F)c3)n2)c1)c1c(F)cccc1F [GSK292658],0%,0%,0%,4%,4%,0%,11%,0%,0%,3%
CC(C)(C)c1ccc2nccc(Nc3cccc(O)c3)c2c1 [GW856795],0%,3%,0%,0%,0%,32%,0%,18%,0%,0%
Cl.Cl.NCC(NCc1ccc(-c2ccnc3[nH]ccc23)s1)c1ccccc1 (centres unmarked) [GSK1321565],0%,0%,7%,23%,64%,12%,0%,48%,0%,0%
COC(=O)Nc1nc2cc(Oc3ccc(NC(=O)Nc4cc(C(F)(F)F)ccc4F)cn3)ccc2[nH]1.Cl.Cl [GW681170],12%,0%,10%,16%,0%,17%,0%,0%,0%,0%
Fc1ccc(-c2ncn(C3CCNCC3)c2-c2ccnc(Oc3ccc(-c4ccccc4)cc3)n2)cc1 [SB-245391],52%,46%,0%,26%,59%,0%,27%,30%,14%,31%
Cl.c1ccc(-c2ccc3c(Nc4ccc5[nH]ncc5c4)ccnc3c2)nc1 [GW440137],0%,27%,11%,9%,0%,43%,0%,28%,0%,3%
c1ccc(Oc2ccc(Nc3ccnc4cc(-c5ccc(CNCCN6CCOCC6)o5)ccc34)cc2)nc1 [GW567145],0%,0%,0%,0%,0%,16%,0%,0%,11%,0%
COc1cccc(C2=C(Nc3ccc(Cl)c(C(=O)O)c3)C(=O)NC2=O)c1 [SB-390769],4%,0%,0%,12%,0%,100%,25%,51%,0%,96.3%
CCn1c(-c2nonc2N)nc2c(C#CC(C)(C)O)nc(OC[C@H](N)c3ccccc3)cc21 [GSK943949],0%,23%,5%,0%,5%,1%,0%,58%,9%,7%
Cn1cc(-c2[nH]c3cc(NC(=O)[C@H](N)C4CCCCC4)cc4c3c2C=NNC4=O)cn1,88%,69%,83%,0%,0%,15%,27%,99.1%,55%,97.5%
COc1cccc(C(=O)Nc2cccc(Oc3ccc4nc(NC(=O)C5CC5)cn4n3)c2)c1,8%,0%,2%,21%,0%,17%,9%,0%,15%,0%
c1ccc(-c2n[nH]cc2Nc2ccnc3ccccc23)nc1 [GW694077],11%,0%,0%,18%,0%,12%,0%,0%,0%,0%
COc1ccc(Nc2nccc(NCCNC(=O)c3cc4ccccc4s3)n2)cc1 [GSK1379896],0%,0%,14%,21%,6%,40%,0%,24%,0%,0%
COc1cc(Nc2ncc3c(C)nc(-c4cc5ccccc5[nH]4)n3n2)cc(OC)c1OC [GW869516],93.8%,89%,87%,4%,7%,0%,0%,29%,0%,0%
Cl.NC(=O)c1cccc(Nc2nccc(Nc3ccc(Oc4c(Cl)cccc4Cl)c(Cl)c3)n2)c1 [GW659009],0%,0%,0%,0%,0%,3%,75%,11%,0%,0%
CC(=O)N1CCN(c2ccc(Nc3nccc(-c4sc(C(C)C)nc4-c4cccc(NS(=O)(=O)c5cccc(Cl)c5)c4)n3)cn2)CC1 [GSK1660437],33%,33%,46%,0%,0%,15%,4%,0%,6%,1%
CN(C)S(=O)(=O)c1cc(-c2ccc3nccc(-c4cccc(S(N)(=O)=O)c4)c3c2)cnc1N [GSK1669921],0%,22%,0%,0%,0%,32%,20%,2%,5%,6%
COC(=O)Nc1nc2ccc(Oc3ccc(NC(=O)Nc4cc(C(F)(F)F)ccc4F)cc3)cc2n1C.Cl [GW692089],0%,0%,19%,0%,0%,14%,0%,0%,3%,0%
COc1cc(Nc2nccc(N3CCC(NC(=O)c4cc5ccccc5s4)C3)n2)cc(OC)c1OC (centres unmarked) [GSK1379760],58%,46%,53%,11%,0%,39%,9%,0%,11%,100%
O=C(Nc1n[nH]c2nc(-c3ccc(O)cc3)ccc12)C1CC1 [SB-710363],0%,0%,0%,0%,0%,0%,0%,0%,0%,9%
CC(=O)Nc1nc2cnc(Nc3cc(NC(=O)c4cccc(C5(C#N)CC5)c4Cl)ccc3C)nc2s1,4%,10%,0%,5%,0%,13%,0%,12%,6%,0%
CN1CCN(CCCNc2nccc(-c3c(-c4ccc(F)cc4)nn4cc(C(F)(F)F)ccc34)n2)CC1 [GW621581],0%,22%,0%,0%,0%,8%,11%,0%,19%,0%
O=C(Nc1cccc(-c2nn3ccccc3c2-c2ccnc(Nc3cccc(F)c3)n2)c1)c1c(F)ccc(F)c1Cl [GSK357952],0%,31%,39%,9%,1%,50%,25%,0%,4%,0%
CC(C)c1nc(-c2cccc(NS(=O)(=O)c3c(F)cccc3F)c2F)c(-c2ccnc(Nc3ccc(N4CCOCC4)nc3)n2)s1 [GSK2008607],96.3%,100%,92.7%,0%,0%,82%,55%,0%,63%,39%
CNC(=O)c1ccccc1Nc1nc(Nc2ccc(N3CCOCC3)cc2)ncc1Cl.Cl [GSK1576028],97.6%,82%,86%,6%,0%,92.9%,99.1%,97.5%,61%,85%
Cc1occc1-c1ncc(OC[C@@H](N)Cc2c[nH]c3ccccc23)cc1-c1ccc2[nH]nc(C)c2c1.O=C(O)C(F)(F)F [GSK682037],12%,0%,28%,38%,72%,41%,71%,90%,55%,85%
